“And” between values parts separate entries of the source, which are not always exact repeats. Equal entries are not always repeated.
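Throughout, for H1.0 immunofluorescence intensity relative to DMSO: TDF is a line of transformed human dermal fibroblasts of mesenchymal origin.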
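Throughout, for cell number relative to DMSO: TDF denotes transformed human dermal fibroblasts of mesenchymal origin.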

The subject of one assay is TDF. In words: cell number relative to DMSO (% of DMSO); higher = more cells (less growth inhibition / toxicity). To be noted: concentration: 10 µM; 24 h. The procedure, abridged:
(§1)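 HCC1569 and TDF cells (800 per well, 384-well plates, RPMI with 10% FBS) were treated with compounds at 10 µM for 24 h at 37 °C, in triplicate. Cells were fixed in 3.7% formaldehyde and stained with a rabbit anti-H1.0 antibody, an AlexaFluor 647 secondary and DAPI; six fields per well were imaged at ×10. H1.0 nuclear intensity or cell number is expressed as percent of the plate DMSO control, taking the median of replicates. HCC1569 values were smoothed for positional effects.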
Consider `CC(C)(C)NCC(O)c1ccc(O)c(CO)c1.CC(C)(C)NCC(O)c1ccc(O)c(CO)c1.O=S(=O)(O)O` (stereo not drawn) [Albuterol hemisulfate], for which the cell number amounted to 103.

The compound `COC1(C2=NCCN2)COc2ccccc2O1.Cl` (stereo not drawn) gave a cell number of 108.

Regarding `Cn1c(NCCN(CCO)CCCc2ccc([N+](=O)[O-])cc2)cc(=O)n(C)c1=O` [Nifekalant], the cell number stood at 99.4.

For `CCCCCCCCCCCCCC(=O)O` [Tetradecanoic acid], the cell number stood at 104.

As for `CN(Cc1cnc2nc(N)nc(N)c2n1)c1ccc(C(=O)NC(CCC(=O)O)C(=O)O)cc1` (single isomer, unassigned; (-)) [(-)Amethopterin], the cell number stood at 96.2.

The compound `Nc1nc(N)c2nc(CNc3ccc(C(=O)NC(CCC(=O)O)C(=O)O)cc3)cnc2n1` (stereo not drawn) [Aminopterin] gave a cell number of 87.6.

As to `N#CC(=Cc1ccc(O)c(O)c1)C(=O)c1ccc(O)c(O)c1` [Tyrphostin AG 538], the cell number was 97.3.

`CN(C)CCN1C(=O)c2ccccc2N(C)c2ccccc21` [Dibenzepine] registered a cell number of 112.

In turn, `CCCCCCCCC=CCCCCCCCCCCCC(=O)O` [13(E)-Docosenoic acid] displayed a cell number of 108.

Consider `CCCCCC(O)C=CC1C(O)CC(O)C1CC=CCCCC(=O)O` (stereo not drawn) [Prostaglandin F2a], for which the cell number is 107.

`CCCn1cnc2c1c(=O)n(CCCCC(C)=O)c(=O)n2C` [Propentofylline]: the cell number turned out to be 113.

The compound `O=c1oc(Cl)c(Cl)c2ccccc12` [3,4-Dichloroisocoumarin] registered a cell number of 109.

Turning to `O=C(NCCO)c1cccc(-c2cc(Nc3ccc(OC(F)(F)F)cc3)ncn2)c1`, the cell number stood at 94.8.

Another assay deals with TDF. In words: H1.0 immunofluorescence intensity relative to DMSO (% of DMSO); higher = stronger H1.0 induction, active = 120 or more. To be noted: concentration: 10 µM; 24 h. The procedure, abridged: as §1
On to `CSc1nc(-c2ccnc(NC(C)c3ccccc3)c2)c(-c2ccc(F)cc2)[nH]1` (stereo not drawn) [p38 MAP Kinase Inhibitor III], for which the H1.0 immunofluorescence intensity is 95.2 (inactive).

For `CC(C)NCC(O)COc1ccc(CCOCC2CC2)cc1.Cl` (stereo not drawn) [Betaxolol.HCl], the H1.0 immunofluorescence intensity is 90.4 (inactive).

`O=C(O)CO.[NH2-].[NH2-].[Pt+2]` [Nedaplatin]: the H1.0 immunofluorescence intensity is 96.9 (inactive).

As to `CCCc1c(OCCCCc2nn[nH]n2)ccc(C(C)=O)c1O`, the H1.0 immunofluorescence intensity is 97.5 (inactive) and 94.5 (inactive).

As for `Cl.NC(CO)C(=O)NNCc1ccc(O)c(O)c1O` (stereo not drawn) [Benserazide hydrochloride], the H1.0 immunofluorescence intensity was 98.3 (inactive).

On to `CCCCCCCCC=CCCCCCCCCCCC(=O)O` [12(Z) Heneicosenoic acid], for which the H1.0 immunofluorescence intensity is 95.5 (inactive).

Take `CC1(C)C(=O)N(CCN2CCC(C(=O)c3ccc(F)cc3)CC2)c2ccccc21.Cl` [LY-310,762 hydrochloride]: the H1.0 immunofluorescence intensity was 94.2 (inactive).

For the compound `CN(C)CCCN1c2ccccc2Sc2ccc(Cl)cc21.Cl` [Chlorpromazine.HCl], the H1.0 immunofluorescence intensity was 106 (inactive).

For `O=C1Nc2ccc(Cl)cc2C(C#CC2CC2)(C(F)(F)F)O1` (stereo not drawn) [Efavirenz], the H1.0 immunofluorescence intensity is 97.6 (inactive).

In the case of `N[C@H](CO)C(=O)O` [D-Serine], the H1.0 immunofluorescence intensity was 87.2 (inactive).

In the case of `NCC(O)c1ccc(O)c(O)c1.O=C(O)C(O)C(O)C(=O)O` (stereo not drawn) [L(-)-Norepinephrine bitartrate], the H1.0 immunofluorescence intensity was 95.8 (inactive).

As for `COc1ccc(S(=O)(=O)Nc2nc(-c3cccc([N+](=O)[O-])c3)cs2)cc1OC`, the H1.0 immunofluorescence intensity is 102 (inactive).

For `CC(=O)OC1CCC2(C)C(C1)C(OC(C)=O)CC1C2CC2C3CN4CC(C)CCC4C(C)C3CCC21O` (stereo not drawn) [Diacetylkorseveriline], the H1.0 immunofluorescence intensity was 96.2 (inactive).

For `CN1CCN(c2nc3cc(C(F)(F)F)ccc3n3cccc23)CC1.O=C(O)C=CC(=O)O`, the H1.0 immunofluorescence intensity was 103 (inactive).

Turning to `CC(C)(ON=C(C(=O)NC1C(=O)N2C(C(=O)[O-])=C(C[n+]3ccccc3)CSC12)c1csc(N)n1)C(=O)O` (stereo not drawn) [Ceftazidime], the H1.0 immunofluorescence intensity was 90.2 (inactive).

For the compound `CNC(=O)C1OC(n2cnc3c(NCc4ccc(N)cc4)ncnc32)C(O)C1O` (stereo not drawn), the H1.0 immunofluorescence intensity is 93.8 (inactive).

Take `C[N+](C)(C)CCC(=O)c1cccc2ccccc12.[I-]` [2-(alpha-Naphthoyl)ethyltrimethylammonium iodide]: the H1.0 immunofluorescence intensity is 101 (inactive).

In the case of `CN(C)CCC(c1ccc(Br)cc1)c1ccccn1.O=C(O)C=CC(=O)O` (racemic), the H1.0 immunofluorescence intensity was 97.9 (inactive).

With `COc1ccc(CN2CCN(C(c3ccc(F)cc3)c3ccc(F)cc3)CC2)c(OC)c1OC` [Lomerizine], the H1.0 immunofluorescence intensity is 92.3 (inactive).

Take `Nc1c2c(nc3ccccc13)CCCC2O.O=C(O)C=CC(=O)O` (stereo not drawn) [Hydroxytacrine]: the H1.0 immunofluorescence intensity was 91.5 (inactive).

As for `CCC1OC(=O)C(C)C(OC2CC(C)(OC)C(O)C(C)O2)C(C)C(OC2OC(C)CC(N(C)C)C2O)C(C)(OC)CC(C)C(=O)C(C)C(O)C1(C)O` (stereo not drawn) [Clarithromycin], the H1.0 immunofluorescence intensity was 94.3 (inactive).

Take `CC(C)=CCCC(C)=CCCC(C)=CCSc1ccccc1C(=O)O` [Farnesylthiosalicylic acid]: the H1.0 immunofluorescence intensity was 90.7 (inactive).

With `COc1ccc2c(c1)CC[C@@H]1[C@@H]2CC[C@]2(C)[C@@H](NCCCCCCN3C(=O)C=CC3=O)CC[C@@H]12.O`, the H1.0 immunofluorescence intensity was 99.9 (inactive).

Regarding `C#CCN(C)Cc1ccccc1.Cl` [Pargyline hydrochloride], the H1.0 immunofluorescence intensity was 91.7 (inactive).

On to `CC1(COc2ccc(CC3SC(=O)NC3=O)cc2)CCCCC1` (stereo not drawn) [Ciglitizone], for which the H1.0 immunofluorescence intensity was 96.5 (inactive).

Regarding `CC(C)C[C@H](NC(=O)C(O)[C@H](N)Cc1ccc([N+](=O)[O-])cc1)C(=O)O.Cl` (stereo partly drawn), the H1.0 immunofluorescence intensity was 95.3 (inactive).

`CC(=O)SCC(Cc1ccccc1)C(=O)NCC(=O)OCc1ccccc1` (stereo not drawn) [Racecadotril]: the H1.0 immunofluorescence intensity is 91.5 (inactive).

Consider `CC(C)(C)NCC(O)c1ccc(O)c(CO)c1.CC(C)(C)NCC(O)c1ccc(O)c(CO)c1.O=S(=O)(O)O` (stereo not drawn) [Albuterol hemisulfate], for which the H1.0 immunofluorescence intensity was 92.5 (inactive).

`COC1(C2=NCCN2)COc2ccccc2O1.Cl` (stereo not drawn): the H1.0 immunofluorescence intensity is 89.4 (inactive).

Consider `Cn1c(NCCN(CCO)CCCc2ccc([N+](=O)[O-])cc2)cc(=O)n(C)c1=O` [Nifekalant], for which the H1.0 immunofluorescence intensity was 96.3 (inactive).

For `CCCCCCCCCCCCCC(=O)O` [Tetradecanoic acid], the H1.0 immunofluorescence intensity is 97.8 (inactive).

On to `CN(Cc1cnc2nc(N)nc(N)c2n1)c1ccc(C(=O)NC(CCC(=O)O)C(=O)O)cc1` (single isomer, unassigned; (-)) [(-)Amethopterin], for which the H1.0 immunofluorescence intensity was 106 (inactive).

As to `Nc1nc(N)c2nc(CNc3ccc(C(=O)NC(CCC(=O)O)C(=O)O)cc3)cnc2n1` (stereo not drawn) [Aminopterin], the H1.0 immunofluorescence intensity is 87.8 (inactive).

Consider `N#CC(=Cc1ccc(O)c(O)c1)C(=O)c1ccc(O)c(O)c1` [Tyrphostin AG 538], for which the H1.0 immunofluorescence intensity was 99.2 (inactive).

For `CN(C)CCN1C(=O)c2ccccc2N(C)c2ccccc21` [Dibenzepine], the H1.0 immunofluorescence intensity was 97.7 (inactive).

For `CCCCCCCCC=CCCCCCCCCCCCC(=O)O` [13(E)-Docosenoic acid], the H1.0 immunofluorescence intensity was 96 (inactive).

For `CCCCCC(O)C=CC1C(O)CC(O)C1CC=CCCCC(=O)O` (stereo not drawn) [Prostaglandin F2a], the H1.0 immunofluorescence intensity is 97.6 (inactive).

`CCCn1cnc2c1c(=O)n(CCCCC(C)=O)c(=O)n2C` [Propentofylline]: the H1.0 immunofluorescence intensity was 90.3 (inactive).

Consider `O=c1oc(Cl)c(Cl)c2ccccc12` [3,4-Dichloroisocoumarin], for which the H1.0 immunofluorescence intensity was 91.9 (inactive).

On to `O=C(NCCO)c1cccc(-c2cc(Nc3ccc(OC(F)(F)F)cc3)ncn2)c1`, for which the H1.0 immunofluorescence intensity was 110 (inactive).

These data come from the supplement of paper PMC7156485.
